Source: PubChem BioAssay
Sampled rows, rich in hits. Any-hit rate of the full collection: about 7.5%.
NPC1 prom act: qHTS Assay for NPC1 Promoter Activators. Huh7 NPC1 promoter luciferase reporter, 24 h. actives 2.4% (n = 320,000). AID 485313, 2010. Potency, µM (titrated, usually from 9.22 µM), for the others: at the highest dose activation, usual class: activators; further: % of control where 0% means no effect; nearly all actives have a fitted effect of over 60% in size
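In 1536-well qHTS, Huh7 cells harboring an NPC1 promoter–luciferase construct received compound for 24 h; activation was quantified by luminescence following luciferase reagent addition.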
FLuc counter: qHTS profiling assay for firefly luciferase inhibitor/activator using purifed enzyme and Km concentrations of substrates (counterscreen for miR-21 project); actives 6.9% (n = 360,000); purified FLuc, Km substrates, luminescence inhibition; Potency, µM (top dose mostly 57.5 µM), inactives show at the highest dose activity change, negative = inhibition, usual class: inhibitors;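 further: plate controls were vehicle for no effect and reference inhibitor for full effect; nearly all actives have a fitted effect of over 55% in size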
Target sequence (P08659 whole entry, looked up): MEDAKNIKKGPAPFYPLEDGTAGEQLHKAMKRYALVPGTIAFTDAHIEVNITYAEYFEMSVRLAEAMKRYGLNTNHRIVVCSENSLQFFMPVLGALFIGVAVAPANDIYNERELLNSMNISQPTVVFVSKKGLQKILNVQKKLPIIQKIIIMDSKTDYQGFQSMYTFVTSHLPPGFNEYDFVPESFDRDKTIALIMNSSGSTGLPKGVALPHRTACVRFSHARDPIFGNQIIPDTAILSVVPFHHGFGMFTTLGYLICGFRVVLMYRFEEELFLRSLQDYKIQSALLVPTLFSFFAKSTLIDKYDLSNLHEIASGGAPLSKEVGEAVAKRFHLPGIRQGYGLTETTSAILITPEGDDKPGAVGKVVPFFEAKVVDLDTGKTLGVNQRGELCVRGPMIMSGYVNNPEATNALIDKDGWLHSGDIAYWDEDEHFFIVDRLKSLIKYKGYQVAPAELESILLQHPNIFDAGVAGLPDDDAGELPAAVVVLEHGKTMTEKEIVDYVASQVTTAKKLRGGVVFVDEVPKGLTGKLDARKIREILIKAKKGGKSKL
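Biochemical qHTS of compounds, final roughly 60 µM downward over six points, against 10 nM purified firefly luciferase using Km concentrations of substrates (10 uM D-luciferin, 10 uM ATP) in Tris acetate pH 7.5 buffer; luminescence output.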
SMN2 splice up: qHTS Assay for Enhancers of SMN2 Splice Variant Expression. HEK293 SMN2-luciferase splicing reporter, luminescence, 30-36 h. Potency, µM (top dose mostly 46.1 µM), without a hit: top-dose activity change, positive = activation, most hits filed as activators. actives 2.8% (n = 210,000). AID 1458, 2008; further: % of control where 0% means no effect; nearly all actives have a fitted effect of over 55% in size
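qHTS luciferase splicing reporter: luminescence rises when SMN2 exon 7 is included in transfected HEK293 cells. Compound exposure lasted 30-36 h at 37C, with 4.5 mM final sodium butyrate as control, followed by a ONE-Glo read.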
ELG1 genotox: qHTS screen for small molecules that induce genotoxicity in human embryonic kidney (HEK293T) cells expressing luciferase-tagged ELG1; Potency, µM (top dose mostly 46 µM), for inactives: top-dose activity change, positive = activation, usual class: activators; actives 1.3% (n = 330,000); HEK293T ELG1-luciferase reporter, luminescence, 16 h; further: % of control where 0% means no effect; nearly all actives have a fitted effect of over 60% in size
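Screening used a luciferase reporter fused to human ELG1 in HEK293T cells. Luminescence was read on a CCD plate imager after 16 hr exposure and 30 min ONE-Glo incubation.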
Rab9 prom act: qHTS Assay for Rab9 Promoter Activators. Huh7 Rab9 promoter-luciferase reporter, luminescence, 24 h. Potency, µM (top dose mostly 9.22 µM), for inactives: top-dose activation, negative = inhibition, hits mostly activators. actives 2.8% (n = 320,000); further: % of control where 0% means no effect; nearly all actives have a fitted effect of over 60% in size
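Huh7 cells stably carrying Rab9 promoter–luciferase reporter, plated 1500 cells/well, compound added after 2 h and incubated 24 h at 37 °C; luciferase luminescence then read after 10 min with detection reagent.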
* hit, by the source's call; ? = inconclusive; . = no result shown; [ ] = dose if it differs, or a comment. The call rests on the fitted dose curve; in most records, active means well fitted curve in the direction sought with a large enough effect; inconclusive means small, poorly fitted or top-dose-only effect, or another doubt; inactive means no such curve, though single readings can be large; an effect the other way counts as inactive or inconclusive. Potency means the concentration at half of the fitted maximal effect.

SMILES	NPC1 prom act	FLuc counter	SMN2 splice up	ELG1 genotox	Rab9 prom act
Cc1cc(-c2ccccc2)nc(-c2ccccc2)c1C	12.1%	0.169µM*	.	20.6µM*	?
Cn1cccc1/C=N/n1c(-c2ccc(C(C)(C)C)cc2)n[nH]c1=S	-1.5%	21.3µM*	-17.8%	-0.9%	-5.4%
Cc1ccc(-c2cnn3c(N4CCOCC4)cc(C)nc23)cc1	-10.9%	0.477µM*	.	?	-13.5%
Cc1ccc(SCCC(=O)N2CCC(C(N)=O)CC2)cc1	14.0%	-8.1%	.	?	11.0%
COc1ccc2[nH]c(C(=O)Nc3cccc(C)n3)cc2c1	0.631µM*	1.2µM*	.	?	0.501µM*
CCOC(=O)CSCc1nc(-c2ccc(Cl)cc2)oc1C	2.1%	16.9µM*	-18.6%	2.8%	-8.0%
Cc1csc(B(O)O)c1	.	.	-2.6%	.	.
O=C(NC(Cc1c[nH]c2ccccc12)C(=O)Nc1ccc(F)cc1)c1cccs1 (stereo not drawn)	-5.7%	2.4%	155.7%	-7.4%	-6.3%
CCOC(=O)Cc1csc(NC(=O)c2cc(C)c(C)s2)n1	?	8.49µM*	.	0.4%	23.3%
CCOc1ccc(C(=O)c2cn(Cc3ccc(OC)cc3)c3cc(OC)c(OC)cc3c2=O)cc1	.	4.8%	26.2%	.	.
CC(C)SCCCOc1ccc(C(C)(C)C)cc1	0.2%	19µM*	9.5%	7.9%	-1.7%
COc1cc(/C=C/C(=O)OCC(=O)Nc2oc(C)c3c(C)n[nH]c(=O)c23)ccc1OC(F)F	-5.9%	8.5%	.	5.8%	-1.9%
Cc1ccccc1N=CC1=C(O)c2ccccc2C1=O	?	0.135µM*	8.91µM*	?	0.251µM*
C/C(=N/OC(=O)c1ccc(C(F)(F)F)cc1)c1oc(C)nc1C	0.2%	12µM*	.	2.4%	2.7%
CC(N)CCCP(=O)(O)O (stereo not drawn)	.	.	-1.9%	.	.
COc1ccc(-n2c(SCC(=O)NCc3ccccc3)nc3n[nH]c(C)c3c2=N)cc1	.	1.5%	.	.	.
O=C(/C=C/c1ccccc1)N1CCC(Cc2ccccc2)CC1	23.5%	15.1µM*	.	10.8%	29.6%
CCCCCCOc1ccc(C(=O)O)cc1	10.5%	?	.	0.1%	5.0%
O=C(NCCCc1ccc(F)cc1)C1CCC(=O)N(CCN2CCOCC2)C1 (stereo not drawn)	2.4%	1.4%	.	0.5%	3.0%
CCOC(=O)c1n[nH]c2ccccc12	-3.5%	2.4%	-4.6%	-0.2%	-3.3%
Cc1cc(N2CCOCC2)ccc1/C=C1/SC(=O)NC1=O	?	15.1µM*	22.4µM*	?	?
CC(=O)Nc1ccc(N=NC2C(=O)N(C(N)=S)N=C2C)cc1 (stereo not drawn)	?	12µM*	.	?	?
CC1=NN(c2nc(-c3ccc(C)cc3)cs2)C(=O)C1N=Nc1ccccc1O (stereo not drawn)	-37.7%	10.7µM*	.	-8.5%	-52.3%
CC(C)Cc1cc(C(=O)Nc2ccc3c(c2)OCO3)no1	3.16µM*	5.36µM*	15.8µM*	4.61µM*	3.16µM*
COc1ccc(N2CCN(C(=O)COc3ccc4ccccc4c3)CC2)cc1	-3.0%	-2.1%	1.4%	0.3%	-1.0%
SMILES	NPC1 prom act	FLuc counter	SMN2 splice up	ELG1 genotox	Rab9 prom act
CC(=O)N1CC=CC1(C)C(=O)NCC1CC1 (stereo not drawn)	.	.	11.2µM*	.	.
Cn1c(SCc2ccccc2F)nc2cccnc21	1.41µM*	9.53µM*	12.6µM*	?	2.24µM*
COc1ccc(-c2nc(C#N)c(NCCc3ccccc3)o2)cc1OC	?	6.75µM*	15.8µM*	8.2µM*	?
CC(=O)N1CC=CC1(C)C(=O)NCc1cc(F)cc(C(F)(F)F)c1 (stereo not drawn)	4.9%	3.2%	-6.4%	0.7%	-0.5%
COc1ccccc1NC(=O)c1csc2c1CCCC2	-0.5%	19µM*	-17.6%	-0.3%	-0.8%
Cc1ccc(C(=O)NCC(=O)OCC(=O)c2ccc(C)c([N+](=O)[O-])c2)cc1	-0.3%	1.9%	7.4%	0.7%	4.7%
O=C(O)c1cccc(OCCO)c1	.	.	-7.8%[9.22 µM]	.	.
O=C(N/N=C/c1ccc2c(c1)OCO2)c1ccc2c(c1)OCCO2	?	1.9µM*	11.2µM*	?	?
O=[N+]([O-])c1cc(N(CCO)CCO)ccc1NCCO	.	.	-11.0%	.	.
Cc1cc(N)n2ncc(-c3ccccc3)c2n1	2.82µM*	9.53µM*	15.8µM*	10.3µM*	1.58µM*
Cc1ccc(CNc2cc(C)nc3nc(-c4cccc(C)c4)nn23)cc1	.	12µM*	.	.	.
COc1ccc(CNC(=O)c2cc(-c3ccco3)on2)cc1	0.5%	-8.6%	7.4%	3.3%	8.4%
Cc1cccc(/C(N)=N/OC(=O)c2ccc(Br)o2)c1	21.9%	4.26µM*	?	?	2.0%
O=C(COC(=O)c1c2c(nc3ccccc13)/C(=C/c1ccco1)CC2)NC1CCCC1	18.8%	5.36µM*	27.7%	-2.2%	27.1%
O=C(O)CCCCCn1c(O)c(C=C2N=c3ccccc3=N2)sc1=S	0.1%	9.53µM*	-4.3%	-1.1%	-3.3%
CN1CCN(C(=S)NC(=O)c2ccc(C(C)(C)C)cc2)CC1	-1.8%	?	-1.0%	1.0%	-0.3%
CCOc1ccc(-c2cc(C(=O)O)c3ccccc3n2)cc1	?	0.675µM*	11.2µM*	3.26µM*	1.58µM*
CS(=O)(=O)c1ncc(Cl)c(C(=O)Nc2ccc(OC(F)F)cc2)n1	-29.5%	-17.1%	.	?	-43.2%
O=C1C(=O)N(C2CCN(C(=O)c3ccccc3Cl)CC2)CCN1Cc1ccc(F)cc1	.	1.1%	.	.	.
CC(C)(C)c1cc(-n2ccnc2)n2ncc(-c3ccc(Cl)cc3)c2n1	-1.9%	?	?	?	13.4%
CON(c1nc(Cl)nc(N(C)C)n1)S(=O)(=O)c1ccc(C)cc1	0.1%	-0.5%	.	-6.6%	1.3%
Cc1ccc(NC(=O)c2cnc3ccccc3n2)cc1C	0.199µM*	2.39µM*	.	?	0.501µM*
O=C(O)c1ccc(NC(=O)c2cccc(NC(=O)c3cccs3)c2)cc1	1.0%	?	.	0.3%	14.7%
COc1cc(C#N)ccc1OC(=O)C1CCN(C(=O)c2ccc(F)cc2)CC1	-4.2%	5.6%	.	1.4%	1.8%
COc1ccc(NC(=O)C2COc3ccccc3C2)cc1Cl (stereo not drawn)	.	-0.9%	.	.	.
Cc1ccsc1C(=O)OCC(=O)c1ccc[nH]1	?	13.5µM*	.	?	2.82µM*
CC1(c2ccc3ccccc3c2)NC(=O)N(CC(=O)N2CCCC(C(F)(F)F)C2)C1=O (stereo not drawn)	-5.0%	1.9%	.	-3.5%	0.4%
CCc1c(C)sc(NC(=O)Cc2ccccc2C)c1C(=O)N1CCOCC1	-8.6%	2.5%	.	-0.6%	-6.0%
CN(c1ccccc1)S(=O)(=O)c1cccc(C(=O)Nc2nn[nH]n2)c1	0.2%	3.2%	.	1.0%	-0.8%
O=C(Nc1ccc(-c2nc3ccccc3[nH]2)cc1)c1ccco1	0.708µM*	4.26µM*	6.31µM*	1.84µM*	2.24µM*
